# Reference: PubChem BioAssay AID431 (Sanford-Burnham Center for Chemical Genomics, 2006)
# Screen size: about 63,000 compounds; about 1,100 (1.7%) were called active.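 The calls were made as follows: active = compounds whose percent cytotoxicity in the single-dose primary screen, scaled between solvent and toxic-drug controls, exceeds 50; inactive = the rest.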 The entries come from a sample that favours actives as a whole. Results with a measured potency or affinity are listed apart.
# Experiment: cytotoxicity in KRAS-transformed pancreatic duct cells, primary screen, cell-based, fluorescence, HTS (AID 431);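 also: 0% = DMSO solvent wells and 100% = doxorubicin-treated wells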
# Details: HPDE-C7K KRASV12 cells, Alamar Blue viability, 48 h; at 10 µM; hits give high values
row,SMILES,cytotoxicity
1,COc1ccc(C)cc1NC(=O)c1nnn(Cc2cc(C)ccc2C)c1N,-4% (inactive)
2,CC(=O)c1cc2c(cc1NC(=O)CSc1nnc(C)s1)OCO2,11.3% (inactive)
3,Cc1ccccc1OCC(O)Cn1c(SC(C)C)nc2c1c(=O)[nH]c(=O)n2C (configuration not stated),-16.9% (inactive)
4,CN1C(=O)c2ccccc2N(C)C1c1ccc2c(c1)OCO2 (configuration not stated),6.7% (inactive)
5,COc1ccc2c(c1)CC(C1(O)C(=O)Nc3ccccc31)C2=O (configuration not stated),-10.5% (inactive)
6,COc1ccc(C(C)=O)c2c(O)cccc12,12.2% (inactive)
7,COc1ccccc1OCc1nnc(SCC(=O)Nc2ccc(C)cc2)n1C,-9.9% (inactive)
8,CCOc1ccc2c(c1)N(C(=O)CN1C(=O)CCC1=O)C(C)(C)C=C2C,-12.2% (inactive)
9,CC(C)(C)OC(=O)NCCc1nnc(SCC(=O)c2ccc(Cl)cc2)o1,3.8% (inactive)
10,C#CCSC1=C(C#N)C(c2cccs2)C(C(=O)OCC)=C(C)N1 (configuration not stated),53.6% (active)
11,Cn1c(-c2ccc3c(c2)OCO3)cnc1NC(=O)CCC(=O)NCCc1ccccc1,-0.9% (inactive)
12,CCOc1ccc(-c2nnn(CC(=O)NCc3ccco3)n2)cc1,0.2% (inactive)
13,COc1cccc(-n2nnnc2SCC(=O)c2cc(OC)ccc2OC)c1,-8.2% (inactive)
14,CN=C(Nc1cc(C)nn1CCC#N)c1ccccc1F,4.4% (inactive)
15,Cn1cc(C(=O)NC2CCCCCCC2)c(=O)c2cc(S(=O)(=O)N3CCCC3)ccc21,-3.8% (inactive)
16,CC(C)OC(=O)CCC1(C(=O)O)CCC(=O)NC1 (configuration not stated),-7.1% (inactive)
17,Cc1c(/C=N/n2cnnc2)c2ccccc2n1CCOc1ccccc1,43.4% (inactive)
18,CCOC(=O)C(C)Oc1cccc2c(=O)n(CC(=O)N3CCN(C(=O)OCC)CC3)ccc12 (configuration not stated),-16.7% (inactive)
19,CCOc1ccc(-n2c(Cc3cc(=O)[nH]c(=O)[nH]3)nnc2SC(C)C)cc1,-20.5% (inactive)
20,Cc1ccc2c(c1)NC(=O)C(CC(=O)NCCCN1CCCC1=O)O2 (configuration not stated),-1% (inactive)
21,CCN1CCN(c2c(Cl)cccc2NC(=O)c2ccc(Br)o2)CC1,10% (inactive)
22,Cc1nc(CN2CCN(C(=O)NC3(c4ccccc4)CC3)CC2)cs1,-4.3% (inactive)
23,O=C(NCc1ccc(F)cc1)c1cc2n(n1)C(C(F)(F)F)CC(C1CC1)N2 (configuration not stated),-22% (inactive)
24,COCC(=O)Nc1sc2c(c1C(=O)OC)CCCC2,-0.8% (inactive)
25,CCOC(=O)N1CCN(C(=O)c2cc(-c3ccc(OCC)cc3)nc3ccccc23)CC1,63.5% (active)

row,SMILES,cytotoxicity
1,O=C(c1noc2c1CCCC2)N1CCN(C(c2ccccc2)c2ccccc2)CC1,2.5% (inactive)
2,Cc1ccc2c(c1)nnn2C1CCN(CC(=O)Nc2ccc3c(c2)OCCO3)CC1,-7.5% (inactive)
3,CCCSc1ccc2nc(NC(=O)OC)[nH]c2c1,63.4% (active)
4,COc1ccc(-c2nc3c(c(=O)n(C)c(=O)n3C)n2CC2CC(c3ccccc3)=NO2)cc1OC (configuration not stated),53.3% (active)
5,CC(C)c1ccc(NC(=O)c2cnn(-c3ccccc3)c2NC(=O)c2ccco2)cc1,0.3% (inactive)
6,Oc1ccc2c(c1)oc1cc(O)ccc12,57% (active)
7,CSc1nc2ccc(NS(=O)(=O)c3ccc(Cl)s3)cc2s1,54.6% (active)
8,N#Cc1c(/N=C/c2ccco2)oc(-c2ccccc2)c1-c1ccccc1,78.7% (active)
9,Cc1cccc(Nc2ccccc2C(=O)O)c1C,6% (inactive)
10,N#Cc1c(-c2ccco2)nc(SCC(=O)Nc2cccc(Cl)c2)[nH]c1=O,17.5% (inactive)
11,CCOc1ccc(-c2n[nH]c(C)c2Oc2ccccc2OC)c(O)c1,2.5% (inactive)
12,N#CCc1ccc(NS(=O)(=O)c2ccc(N3CCCC3=O)cc2)cc1,-0.7% (inactive)
13,O=C1CC(c2ccccc2)n2nc(N3C(=O)CCC3=O)nc2N1 (configuration not stated),2.8% (inactive)
14,CCOC(=O)CSC1=C(C#N)C(c2ccc(C)o2)CC(=O)N1 (configuration not stated),67.9% (active)
15,c1ccc2nc(N3CCOCC3)c(N3CCOCC3)nc2c1,-2.3% (inactive)
16,O=C(Nc1ccccn1)c1ccc2ccccc2n1,-3.6% (inactive)
17,N#Cc1ccsc1NC(=O)CSc1ncn[nH]1,-18.4% (inactive)
18,Cc1noc(C(=O)Nc2c(C)nn(Cc3ccccc3)c2C)c1Cl,-3.9% (inactive)
19,COc1ccc(S(=O)(=O)N(CC(=O)N2CCN(C)CC2)C2CCCCC2)cc1OC,0.2% (inactive)
20,CCc1cc(C)cc(OCCNC(=O)c2ncn[nH]2)c1,30% (inactive)
21,Cc1ccccc1C(=O)N1CCC(C(=O)Nc2cccc(F)c2)CC1,3% (inactive)
22,O=C(CSc1nc2ccccc2s1)NC(=O)NCc1ccco1,87.6% (active)
23,CCc1nnc(NC(=O)c2cnccn2)s1,-15.3% (inactive)
24,Cc1ccc2[nH]c3c(c2c1)CN(C(=O)CN1CCN(c2ccccc2)CC1)CC3,24.5% (inactive)
25,COC(=O)C1=C(N)OC2=C(C(=O)CC(C)(C)C2)C1c1ccoc1 (configuration not stated),-4% (inactive)

row,SMILES,cytotoxicity
1,COc1ccc(C2=NOC(CN3C(=O)c4ccccc4S3(=O)=O)C2)cc1 (configuration not stated),-0.1% (inactive)
2,CCc1oc2ccccc2c1C(=O)CCN1CCCCC1,9.9% (inactive)
3,c1ccc2c(c1)nc(Nc1ccc3c(c1)OCO3)c1nnnn12,-10.2% (inactive)
4,O=C(NCC1(N2CCOCC2)CCCCC1)c1ccc(Cl)c(S(=O)(=O)NCc2ccco2)c1,-5.8% (inactive)
5,c1ccc(Cn2nnc3c(N4CCCCCC4)ncnc32)cc1,-2.6% (inactive)
6,CCc1ccc(NC(=O)c2noc3c2CCCCC3)cc1,3.4% (inactive)
7,CCOC(=O)C(C)Sc1nc(-c2cccs2)ccc1C#N (configuration not stated),59.5% (active)
8,COc1ccc(-c2nnc3n2N=C(c2ccccc2)CS3)cc1OC,-3% (inactive)
9,O=C(NCc1ccccn1)Nc1ccc(Cl)c(Cl)c1,1.8% (inactive)
10,CCc1ccccc1NC(=O)C(CC)Sc1nc2cc3c(cc2c(=O)n1Cc1ccco1)OCO3 (configuration not stated),10.9% (inactive)
11,c1nc(NCCN2CCOCC2)c2sc3nc(N4CCOCC4)c4c(c3c2n1)CCC4,18.4% (inactive)
12,CCCCCC/C(=N/O)c1ccccn1,51.6% (active)
13,Cc1cccc(N2CCN(C(=O)Cc3c(C(=O)O)[nH]c4ccc(Cl)cc34)CC2)c1C,57.9% (active)
14,CCCn1c(=O)c2ccccc2n2c(SCCOc3ccc(OC)cc3)nnc12,-17.4% (inactive)
15,COc1ccc(C(=O)Oc2ccc(C(C)=O)cc2)c(OC)c1,3.6% (inactive)
16,COC(=O)c1ccc2c(=O)n(CCCCCC(=O)NCc3ccccn3)c(=O)[nH]c2c1,2.9% (inactive)
17,CCCOC(=O)c1[nH]c2c(c1C)C(=O)CC(c1ccc(OC)c(OC)c1)C2 (configuration not stated),-0.9% (inactive)
18,COc1cccc(CN(C)CC(=O)NC(=O)NCc2ccco2)c1,-9.5% (inactive)
19,COCCn1nnnc1C(c1ccc(OC)cc1OC)N1CCN(c2ccccc2)CC1 (configuration not stated),11.2% (inactive)
20,CCOC(=O)c1cnc(-n2nc(C)cc2C)nc1NC(C)c1ccccc1 (configuration not stated),-13% (inactive)
21,N#CCCn1c(-c2nonc2NC(=O)c2ccccc2Cl)nc2ccccc21,41.9% (inactive)
22,Cc1nn(Cc2ccc(Cl)cc2Cl)c(C)c1NC(=O)c1nc2n(n1)C(C(F)F)CC(C)N2 (configuration not stated),9.5% (inactive)
23,COc1ccc(C(=O)NCC(=O)n2nc(C)cc2C)cc1OC,13.4% (inactive)
24,CC(=O)N1CCc2cc(C(=O)CN3CCN(c4cccc(Cl)c4)CC3)ccc21,-4% (inactive)
25,CCN(CC)CCNC(=O)C1CCC(=O)N(c2ccc(OC)cc2)C1c1ccc(F)cc1 (configuration not stated),5.4% (inactive)

row,SMILES,cytotoxicity
1,COc1ccc(-n2ccnc2SCC(=O)NCc2ccc3c(c2)OCO3)cc1,3.4% (inactive)
2,c1coc(CNc2ncnc3sc4c(c23)CCCCC4)c1,-13.4% (inactive)
3,Cc1ccc(N2CC(C(=O)N3CCN(C(=O)c4ccco4)CC3)CC2=O)cc1 (configuration not stated),52.5% (active)
4,CC(=O)OCCNc1cc(N2CCN(C)CC2)c2noc3c2c1C(=O)c1ccccc1-3,16.8% (inactive)
5,O=C(Nc1ccc(Cl)cc1)N1CCN(c2ccc3nnc(-c4ccc(F)cc4)n3n2)CC1,58.7% (active)
6,COc1ccc(OC)c(NC(=O)CC(NCCC2=CCCCC2)C(=O)O)c1 (configuration not stated),-16.9% (inactive)
7,O=C(NCCc1c[nH]c2ccccc12)c1ccc(S(=O)(=O)NCc2ccco2)cc1,51.2% (active)
8,COc1ccc(-c2nc(SCC(=O)NCc3ccco3)c(-c3ccccc3)[nH]2)cc1OC,-6.7% (inactive)
9,Cc1ccc(Cl)c(Nc2ccccc2C(=O)O)c1Cl,67.9% (active)
10,CCCc1nc(N2CCOCC2)c(C#N)c2c1CCCC2,-0.6% (inactive)
11,COc1cc(-c2ccccc2)nc(N)n1,7.6% (inactive)
12,CSCCOC(=O)c1[nH]c2c(c1C)C(=O)CC(c1ccco1)C2 (configuration not stated),59.3% (active)
13,N#Cc1nc(-c2ccc(F)cc2)oc1NCc1ccccc1,-1.5% (inactive)
14,CC(=O)c1c(C)nc(-c2ccc3c(c2)OCO3)n1O,-5.4% (inactive)
15,O=C1CN(C(=O)c2ccc(Br)o2)C(c2ccccc2)c2cc(F)ccc2N1 (configuration not stated),3% (inactive)
16,CSc1nc(N)nc(SCC(=O)OC(C)C)c1C#N,-1.2% (inactive)
17,C=C(c1ccc(O)cc1)c1ccc(O)cc1,12.5% (inactive)
18,CCOC(=O)C1CCCN(Cc2ccccc2F)C1 (configuration not stated),4.8% (inactive)
19,O=C(CN(Cc1ccco1)C(=O)CNS(=O)(=O)c1ccc(F)cc1)NCc1ccc(F)cc1,1.2% (inactive)
20,COc1ccc(CN2C(=O)NC3(CCCCCC3)C2=O)cc1F,-2.8% (inactive)
21,CCCCN(CC)S(=O)(=O)c1ccc(C(=O)Nc2nnc(-c3cccs3)o2)cc1,52.7% (active)
22,CC(=O)c1ccc(NC(=O)C2CCCNC2=O)cc1 (configuration not stated),-14.4% (inactive)
